Residue numbers refer to the chain shown, from its start.
Columns and labels:
Experiment in all cases: protein-binding microarray (PBM); PBM: ~300 nM protein, 6 mM HEPES pH 7.8, 80 mM KCl, 0.5 mM EDTA, 0.5 mM EGTA, 6% glycerol, 35 ng/ul poly-dIdC, 1% milk, 1 h, room temperature; Ap Aiptasia and Nv Nematostella (sea anemones) / Co Capsaspora / Aq Amphimedon (sponge) / Dm Drosophila / Hu human; RHD is the Rel homology domain; high values mean tight binding
Details in all cases: dsDNA, one strand shown
[1] = molecular target: T1, GST-Ap-NF-kB RHD (Exaiptasia pallida (Aiptasia), UniProt A0A913YAJ5 2-422)
T1 sequence: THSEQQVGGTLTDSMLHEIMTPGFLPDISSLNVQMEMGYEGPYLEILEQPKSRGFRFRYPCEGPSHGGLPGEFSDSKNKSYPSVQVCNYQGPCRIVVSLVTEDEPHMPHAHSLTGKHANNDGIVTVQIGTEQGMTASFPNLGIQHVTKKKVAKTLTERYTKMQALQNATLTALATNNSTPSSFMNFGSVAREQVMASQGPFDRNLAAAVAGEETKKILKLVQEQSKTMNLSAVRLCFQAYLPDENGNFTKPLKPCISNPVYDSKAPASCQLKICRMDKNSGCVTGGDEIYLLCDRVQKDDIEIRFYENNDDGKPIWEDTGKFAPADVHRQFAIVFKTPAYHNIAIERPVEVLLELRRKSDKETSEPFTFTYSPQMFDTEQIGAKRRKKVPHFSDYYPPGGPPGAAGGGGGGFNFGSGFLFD

[2] = molecular target: T2, GST-Nv-NF-kB (Cys allele) (Nematostella vectensis, UniProt E5G601 2-411)
T2 sequence: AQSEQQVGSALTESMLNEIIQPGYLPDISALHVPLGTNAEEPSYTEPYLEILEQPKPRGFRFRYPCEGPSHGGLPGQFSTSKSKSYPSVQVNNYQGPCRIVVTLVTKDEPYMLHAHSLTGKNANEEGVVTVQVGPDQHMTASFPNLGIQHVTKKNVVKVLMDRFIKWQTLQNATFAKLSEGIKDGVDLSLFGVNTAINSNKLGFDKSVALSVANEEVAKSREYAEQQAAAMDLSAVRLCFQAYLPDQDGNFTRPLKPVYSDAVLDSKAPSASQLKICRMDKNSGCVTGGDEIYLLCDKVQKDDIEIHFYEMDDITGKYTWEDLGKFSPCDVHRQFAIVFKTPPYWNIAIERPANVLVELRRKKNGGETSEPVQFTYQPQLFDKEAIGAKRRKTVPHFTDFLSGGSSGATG

[3] = molecular target: T3, GST-Nv-NF-kB (Ser allele) (Nematostella vectensis, UniProt A7UNT2 2-411)
T3 sequence: T2 sequence with Q21R, C66S, S207N, E215Q, V217A, E225K, A268E, D399E

[4] = molecular target: T4, GST-Co-NF-kB (Capsaspora owczarzaki, UniProt F1ARL5 200-546)
T4 sequence: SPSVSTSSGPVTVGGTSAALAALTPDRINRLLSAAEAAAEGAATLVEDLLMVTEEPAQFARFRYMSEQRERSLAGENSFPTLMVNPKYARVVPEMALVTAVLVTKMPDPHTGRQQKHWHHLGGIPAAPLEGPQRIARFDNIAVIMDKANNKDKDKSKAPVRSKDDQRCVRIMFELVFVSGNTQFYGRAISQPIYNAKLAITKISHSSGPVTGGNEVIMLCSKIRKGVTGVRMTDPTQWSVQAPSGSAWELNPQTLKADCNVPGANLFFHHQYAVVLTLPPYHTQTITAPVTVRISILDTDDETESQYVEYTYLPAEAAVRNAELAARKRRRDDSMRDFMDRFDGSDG

[5] = molecular target: T5, GST-Dm-Relish (Drosophila melanogaster, UniProt Q94527 99-473)
T5 sequence: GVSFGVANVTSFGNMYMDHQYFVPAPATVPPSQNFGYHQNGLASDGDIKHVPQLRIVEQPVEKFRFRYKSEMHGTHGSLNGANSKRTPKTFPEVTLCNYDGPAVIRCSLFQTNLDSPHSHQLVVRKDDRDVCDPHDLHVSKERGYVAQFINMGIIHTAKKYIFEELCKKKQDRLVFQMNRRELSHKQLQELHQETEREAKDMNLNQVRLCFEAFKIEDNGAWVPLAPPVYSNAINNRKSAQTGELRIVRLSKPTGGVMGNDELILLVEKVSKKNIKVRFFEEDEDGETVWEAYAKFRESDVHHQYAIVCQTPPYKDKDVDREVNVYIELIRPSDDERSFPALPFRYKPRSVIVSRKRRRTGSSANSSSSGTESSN

[6] = molecular target: T6, GST-Aq-NF-kB (Amphimedon queenslandica, UniProt A9Y5G7 2-389)
T6 sequence: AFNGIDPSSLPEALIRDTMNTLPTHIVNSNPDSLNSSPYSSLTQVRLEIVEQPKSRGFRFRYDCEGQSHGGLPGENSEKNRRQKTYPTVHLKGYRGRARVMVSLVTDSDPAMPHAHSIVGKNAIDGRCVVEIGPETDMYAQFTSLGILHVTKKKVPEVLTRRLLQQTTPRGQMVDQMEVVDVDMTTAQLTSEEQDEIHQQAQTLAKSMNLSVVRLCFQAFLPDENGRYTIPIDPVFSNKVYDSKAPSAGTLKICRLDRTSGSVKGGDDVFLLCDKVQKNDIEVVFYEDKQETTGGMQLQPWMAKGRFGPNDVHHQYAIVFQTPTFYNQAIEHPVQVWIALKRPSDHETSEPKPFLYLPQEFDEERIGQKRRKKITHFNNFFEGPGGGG

[7] = molecular target: GST-Hu-p50 (Homo sapiens, UniProt P19838 7-356)
Sequence of GST-Hu-p50 (P19838 7-356): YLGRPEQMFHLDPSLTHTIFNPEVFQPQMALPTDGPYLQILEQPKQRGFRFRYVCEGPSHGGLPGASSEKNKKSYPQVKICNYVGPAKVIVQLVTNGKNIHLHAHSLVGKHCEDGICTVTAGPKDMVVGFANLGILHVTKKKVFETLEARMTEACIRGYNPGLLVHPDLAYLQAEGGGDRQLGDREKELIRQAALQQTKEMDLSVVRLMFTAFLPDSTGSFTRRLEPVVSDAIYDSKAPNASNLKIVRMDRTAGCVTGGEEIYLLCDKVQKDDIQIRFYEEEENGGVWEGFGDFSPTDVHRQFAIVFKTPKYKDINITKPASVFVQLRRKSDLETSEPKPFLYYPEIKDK

Sequence	binding signal [1] [z-score]	binding signal [2] [z-score]	binding signal [3] [z-score]	binding signal [4] [z-score]	binding signal [5] [z-score]	binding signal [6] [z-score]	binding signal [7] [z-score]
CCGATTAACATCAAATTGTCCCCTGATGTTAATCGGGTCTTGATTCGCTTGACGCTGCTG	4.64	5.87	6.62	6.08	2.6	4.84	4.96
CCGATTAACATCAAGGGGACTTCTGATGTTAATCGGGTCTTGATTCGCTTGACGCTGCTG	7.92	7.59	7.54	2.41	7.45	6.14	6.74
CCGATTAACATCAAGAATTTCCCTGATGTTAATCGGGTCTTGATTCGCTTGACGCTGCTG	5.92	7.47	7.49	5.07	3.52	7.53	5.23
CCGATTAACATCAGGGCGCCCCCTGATGTTAATCGGGTCTTGATTCGCTTGACGCTGCTG	6.07	4.59	3.38	1.95	5.55	7.98	4.97
CCGATTAACATCAGACATCCCCCTGATGTTAATCGGGTCTTGATTCGCTTGACGCTGCTG	5.54	5.65	5.36	3.71	5.06	5.17	4.88
CCGATTAACATCAGGGGGTTTGATGATGTTAATCGGGTCTTGATTCGCTTGACGCTGCTG	6.11	4.29	6.14	1.61	5.81	4.09	6.03
CCGATTAACATCACGGGATCCCCTGATGTTAATCGGGTCTTGATTCGCTTGACGCTGCTG	7.35	4.81	6.31	3.23	9.23	5.41	4.53
CCGATTAACATCAAAAACCCCCGTGATGTTAATCGGGTCTTGATTCGCTTGACGCTGCTG	9.67	8.8	8.78	4.41	10.8	8.35	7.43
CCGATTAACATCAGGGAATTTTATGATGTTAATCGGGTCTTGATTCGCTTGACGCTGCTG	6.12	9.33	8.44	4.82	6.83	8.16	6.55
CCGATTAACATCAAAAAACCACCTGATGTTAATCGGGTCTTGATTCGCTTGACGCTGCTG	4.79	5.1	7.1	1.37	8.7	5.41	6.81
CCGATTAACATCAGGGAAAACTATGATGTTAATCGGGTCTTGATTCGCTTGACGCTGCTG	3.76	5.55	7.33	5.67	1.67	4.07	4.03
CCGATTAACATCACAGAATCCCCTGATGTTAATCGGGTCTTGATTCGCTTGACGCTGCTG	8.13	8.87	11.1	3.42	7.58	6.21	6.89
CCGATTAACATCAAAAATACCCATGATGTTAATCGGGTCTTGATTCGCTTGACGCTGCTG	4.63	6.47	6.31	2.49	5.48	5.67	5.58
CCGATTAACATCAGGGGAACTACTGATGTTAATCGGGTCTTGATTCGCTTGACGCTGCTG	6.92	6.99	7.41	5.65	9.35	6.91	5.5
CCGATTAACATCACCGTGGGAAATGATGTTAATCGGGTCTTGATTCGCTTGACGCTGCTG	1.9	2.4	2.68	3.18	1.32	1.95	2.29
CCGATTAACATCAGGGAAACATATGATGTTAATCGGGTCTTGATTCGCTTGACGCTGCTG	2.23	3.74	4.15	5.27	1.07	4.73	1.78
CCGATTAACATCAGGGGATGAATTGATGTTAATCGGGTCTTGATTCGCTTGACGCTGCTG	3.07	4.37	5.12	4.99	2.75	3.44	3.88
CCGATTAACATCAGGCAATCCCCTGATGTTAATCGGGTCTTGATTCGCTTGACGCTGCTG	7.27	7.19	6.86	1.6	6.78	7.01	5.39
CCGATTAACATCAGGGGCATACCTGATGTTAATCGGGTCTTGATTCGCTTGACGCTGCTG	3.84	4.44	1.94	1.44	3.9	6.89	2.64

— publication PMC5700166
